Laboratory results taken from PubChem BioAssay AID1835 (Johns Hopkins Ion Channel Center, 2009).
Hit rate of the full screen: of about 2,400 compounds, about 750 (31%) were called active. This is one part of the list. Unmarked numbers belong to inactive results.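 The calls were made as follows: active = median signal gain over dofetilide-blocked control wells reaching their mean plus 3 SD, so readout 1 at least 0; inactive = the rest.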

Molecular target: Voltage-gated inwardly rectifying potassium channel KCNH2 (Homo sapiens) (UniProt Q12809)
Assay: modulators restoring hERG flux under dofetilide – cell-based, thallium flux, duplicate retest, dofetilide IC70, confirmation (AID 1835)
Conditions: hERG cell line, FluxOR thallium flux, dofetilide-blocked; at 10 µM; active compounds read high

Voltage-gated inwardly rectifying potassium channel KCNH2 (Homo sapiens), sequence (Q12809 whole entry, looked up): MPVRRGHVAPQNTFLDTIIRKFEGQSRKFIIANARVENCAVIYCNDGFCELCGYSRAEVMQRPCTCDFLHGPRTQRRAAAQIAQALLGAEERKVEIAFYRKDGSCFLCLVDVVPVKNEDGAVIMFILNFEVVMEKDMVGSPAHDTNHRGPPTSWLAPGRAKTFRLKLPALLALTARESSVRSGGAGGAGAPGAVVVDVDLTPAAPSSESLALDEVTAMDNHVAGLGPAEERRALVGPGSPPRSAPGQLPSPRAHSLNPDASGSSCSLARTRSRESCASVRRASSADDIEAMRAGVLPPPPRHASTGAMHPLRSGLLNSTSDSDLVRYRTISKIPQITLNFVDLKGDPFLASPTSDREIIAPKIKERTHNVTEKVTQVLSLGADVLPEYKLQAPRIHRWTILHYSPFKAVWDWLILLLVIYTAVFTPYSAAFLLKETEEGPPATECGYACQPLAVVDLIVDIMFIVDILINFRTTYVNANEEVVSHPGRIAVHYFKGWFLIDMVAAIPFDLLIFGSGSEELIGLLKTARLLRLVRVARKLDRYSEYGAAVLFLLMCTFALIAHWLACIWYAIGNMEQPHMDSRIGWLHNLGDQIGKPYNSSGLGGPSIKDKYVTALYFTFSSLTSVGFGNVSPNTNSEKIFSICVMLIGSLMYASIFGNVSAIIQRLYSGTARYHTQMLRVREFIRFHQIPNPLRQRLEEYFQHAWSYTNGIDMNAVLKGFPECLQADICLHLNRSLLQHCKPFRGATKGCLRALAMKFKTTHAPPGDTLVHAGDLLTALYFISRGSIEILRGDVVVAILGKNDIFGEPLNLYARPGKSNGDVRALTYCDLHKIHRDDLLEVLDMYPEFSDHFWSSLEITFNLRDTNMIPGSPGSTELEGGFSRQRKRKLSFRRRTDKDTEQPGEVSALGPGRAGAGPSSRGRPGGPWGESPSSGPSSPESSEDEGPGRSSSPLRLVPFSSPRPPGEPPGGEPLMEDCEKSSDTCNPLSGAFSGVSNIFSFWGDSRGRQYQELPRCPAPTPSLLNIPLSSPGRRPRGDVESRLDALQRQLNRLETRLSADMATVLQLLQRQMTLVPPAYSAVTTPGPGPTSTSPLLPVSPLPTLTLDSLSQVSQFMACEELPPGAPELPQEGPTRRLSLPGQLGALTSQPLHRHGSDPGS

| SMILES | activity increase over dofetilide control, less the hit threshold |
| --- | --- |
| O=C(CC(=O)c1ccccc1O)c1cccc(F)c1 | -6% |
| CCOC(=O)C1C(c2ccccc2)C(C(=O)OCC)C1c1ccccc1 (configuration not stated) | -6% |
| S=c1nc(-c2ccccc2)c(-c2ccccc2)n[nH]1 | -9% |
| CCC(C)NC(=O)c1c(-c2cc(Cl)c(OC)c(Cl)c2)noc1C (configuration not stated) | -16% |
| Cc1cc(NC(C)C)n2c(nc3ccccc32)c1C#N | -18% |
| COc1cccc2sc(Nc3nnc(-c4ccc(F)cc4)o3)nc12 | 83% (active) |
| CC(=O)c1sc(-c2ccc(F)cc2)cc1NS(=O)(=O)c1ccc(C)cc1 | -14% |
| CCCN1Cc2cccc(C(=O)NCc3cccs3)c2C1=O | -21% |
| O=C(Nc1ccccc1)O/N=C/c1ccncc1 | -7% |
| COc1ccc(CN2CCn3ncc(C(=O)Nc4ccccc4)c3C2=O)cc1 | -16% |
| CCN(C(=O)c1cc2c(=O)[nH]c3ccc(C)cc3c2s1)c1ccccc1F | -15% |
| CO/N=C(\CCC(=O)O)c1cccs1 | -20% |
| CN(C)/C=C1/C(=O)N(c2ccc([N+](=O)[O-])cc2)N=C1c1ccccc1 | 2% (active) |
| O=C1c2nc3cc(-c4ccco4)[nH]n3c(=O)c2CN1Cc1ccccc1 | -10% |
| CCOC(=O)Cc1csc(NC(=S)NC(=O)C(C)(C)C)n1 | 2% (active) |
| COc1ccc(CCNS(=O)(=O)c2csc(C(N)=O)c2)cc1OC | -14% |
| S=c1nc(-c2ccccc2)[nH]n1-c1ccccc1 | 54% (active) |
| Cc1ccc(NN=Nc2nc3c([nH]2)c(=O)n(C)c(=O)n3C)cc1 | -6% |
| CCOC(=O)NC(=S)Nc1ccc(C(C)(C)C)cc1 | 3% (active) |
| Cc1onc(-c2ccccc2)c1C(=O)NC(=S)Nc1sc2c(c1C#N)CCC(C)C2 (configuration not stated) | 24% (active) |
| O=C(COc1ccc2c3c(c(=O)oc2c1)CCC3)NCC1CCC(C(=O)O)CC1 (configuration not stated) | -7% |
| Cc1cc(=S)[nH]c2c(C)cccc12 | 5% (active) |
| CCOc1cccc(Nc2cc3n(c(=O)n2)CCc2cc(OC)c(OC)cc2-3)c1 | -22% |
| Cc1nn(Cc2ccccc2)c2c1C(c1cccnc1)C(C#N)=C(N)O2 (configuration not stated) | -6% |
| CCNC(=O)C/C(C)=N/NC(=O)C(=O)Nc1ccc(CC)cc1 | 9% (active) |
| CCOCCOCN(C#N)c1nc(OC)nc(N(C)C)n1 | -22% |
| COc1ccc(N2CCN(C(=O)c3ccc(-c4ccccc4)cc3)CC2)cc1 | -18% |
